Assay results as given in the supplement of paper PMC3334620.
Whole data set: some 33,000 sequences, median “E-score (-0.5 to 0.5)” near -0.036, cut for the highest 2% near 0.37. This is one part of a sample in which the highest values are shown more often than they occur.

What follows are sequences tested against T1, Yer064c (UniProt P40041) (assay: PBM E-score (8-mer binding enrichment) (E-score (-0.5 to 0.5)); higher = stronger / more preferred TF binding). Details: protein concentration: 200 nM; construct: GST-full length.
T1 sequence: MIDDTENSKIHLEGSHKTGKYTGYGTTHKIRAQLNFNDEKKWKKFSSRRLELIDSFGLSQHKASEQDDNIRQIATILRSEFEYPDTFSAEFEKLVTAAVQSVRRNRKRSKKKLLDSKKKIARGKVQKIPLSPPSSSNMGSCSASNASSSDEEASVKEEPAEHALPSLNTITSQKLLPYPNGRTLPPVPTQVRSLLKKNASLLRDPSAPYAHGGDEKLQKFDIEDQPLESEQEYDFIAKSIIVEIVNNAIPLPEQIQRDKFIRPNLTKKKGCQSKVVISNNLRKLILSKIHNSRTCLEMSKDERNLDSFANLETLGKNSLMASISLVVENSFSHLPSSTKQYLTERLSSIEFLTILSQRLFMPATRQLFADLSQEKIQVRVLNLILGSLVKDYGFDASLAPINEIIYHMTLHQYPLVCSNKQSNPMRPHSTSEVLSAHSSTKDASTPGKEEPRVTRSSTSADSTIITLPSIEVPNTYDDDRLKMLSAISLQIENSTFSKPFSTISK
Procedure: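 Universal 'all 10-mer' protein binding microarrays (Agilent AMADID 015681) probed with GST-tagged S. cerevisiae TFs (full-length or DBD) made by in vitro transcription/translation (PURExpress), about 100-200 nM. Bound TF was detected with fluorescent anti-GST. Each ungapped 8-mer (which stands for itself and its reverse complement) is scored by the PBM enrichment score (E-score), a modified Wilcoxon-Mann-Whitney statistic from -0.5 to +0.5, computed with the Universal PBM Analysis Suite. Scale: above 0.35 generally sequence-specific binding.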

Sequence | PBM E-score
GGCCTGAC | 0.109
CCGGAGTC | 0.373
TAGCTCCA | -0.0907
ACTGACCA | -0.0902
GAAATCAC | 0.347
AAAACAGG | -0.126
CGGCTGCA | -0.189
TTGGCCAA | -0.142
CTAAGGTA | 0.105
CTTAACCA | 0.197
ATATCTCA | 0.0798
ATATCTAA | 0.128
ACGTGACG | -0.176
CGTCACGA | -0.0925
CCAGACTA | 0.208
CCCGAGGG | -0.0969
CAGACGAC | 0.137
CGCAAGGA | -0.167
ATGAGTGC | 0.226
ACCCCTAA | -0.0884
TAGTCACA | 0.478
ACGGTATG | -0.0999
AAAGACTC | 0.409
AGTCAGTG | 0.427
AGAAACAG | -0.164

Sequence | PBM E-score
AAGCGACA | -0.208
CGTCTTAA | -0.00451
GTCCATAA | -0.161
ATTTAGTG | 0.127
AGAAGTCA | 0.43
AATCACGG | 0.322
TAGTCGCA | 0.412
CCGCCTGC | 0.00718
AGGAATCC | -0.0672
ACGTCACT | -0.0404
ATCGAGTG | 0.139
ATCGTCAA | 0.0919
CAGTAAAG | 0.0694
GTACTAAC | 0.128
GTAGTAAA | 0.107
AGTGATAT | -0.134
AATGAGCA | -0.0702
ATGGGCTG | -0.0763
GCACCCCA | -0.26
AGACACTG | 0.0291
ATCACATC | 0.143
GATCATTA | 0.128
ATGAGTAA | 0.386
CAACGTGC | -0.137
AGTAAAGG | 0.0771

Sequence | PBM E-score
AACTATGC | -0.153
CACAACTG | -0.113
AGTCCAGG | 0.0238
ACATAGTA | 0.0874
AGTCAGAG | 0.428
CACTTAGA | 0.0684
CACTACTC | 0.112
GACTAGGA | 0.376
ACACAGTC | 0.285
AATCGCTC | 0.211
GGTGATTA | 0.447
CGTCTTAG | -0.188
CACTCCCC | -0.147
ACGACTTG | 0.17
GACTACGA | 0.413
AGAGACTG | 0.0785
AACATTAA | -0.00496
CCGTCCCG | -0.193
ACTGACTA | 0.447
AGTCACAC | 0.477
CTTGACCC | -0.164
ATCATGAC | 0.369
GGTCGTGA | -0.0505
CAGACTTC | -0.103
AATCAGGC | 0.306

Sequence | PBM E-score
AGAGTCGC | 0.396
GAGCACTC | -0.182
ATAAAAAA | 0.112
TATCATGA | 0.256
ACTCAGCT | 0.216
AGTATGGC | 0.0363
GAGACAGC | 0.136
TGTCCTAA | -0.0793
CAGACCGC | -0.0824
AGATAGTG | 0.0368
AGTCTTTA | 0.341
ATTTGGTG | -0.0429
GAGACTCA | 0.467
AGAGTCCT | 0.298
CCCCGCTA | -0.209
ACATCATC | 0.212
ATTAGTGG | 0.11
AATGACCG | -0.203
GGCACTTA | -0.212
AAGATGCC | -0.214
GAGGTGAC | 0.224
CTTCCGCC | -0.183
ATCCTCGC | -0.043
AGTCGTAA | 0.378
TGACTGAA | 0.432

Sequence | PBM E-score
ATAGGGGC | -0.262
ACCTGACC | -0.13
ACTGTGAT | 0.165
CATTCTAC | -0.179
CGTCACCA | -0.0242
ACCTGGCA | -0.145
AATCAAGA | 0.235
AAACTAAA | 0.0515
CAAGCGAC | -0.0326
AAGGTAGA | -0.209
AGTCTTAA | 0.387
TGTCCAAA | -0.0925
ACTGAGTC | 0.477
AAGCATAT | 0.0236
AACTACTC | 0.199
AATCACAT | 0.398
ATAGCTGC | 0.00331
ACAATCAA | 0.202
GATCACGA | 0.0675
ACATGAGA | 0.284
CATCATGG | 0.0236
AAGTCATC | 0.471
CAACACAG | 0.0802
ACTCTCAC | 0.173
GCGGCTAC | -0.0969

Sequence | PBM E-score
CCGCCTAC | -0.132
CAGACTGC | 0.0507
ACCAGTCA | 0.369
ACATAGTC | 0.386
CGTGATAA | 0.0558
AGGACTTA | 0.234
CCAGATGC | 0.0961
GTAAGTAA | 0.0006
GAAACTAC | 0.00139
CGGTAGTC | 0.409
ACGAGTCT | 0.312
CTACTCAA | 0.162
GACGAGTC | 0.408
ACATCCCT | -0.0971
AGACATAT | 0.137
AATCAAGG | 0.245
CCTCATAG | -0.00122
AATCAGAG | 0.269
GAAGATCC | -0.181
CTGTCACA | 0.16
AATGCGTA | 0.00743
AGGTACCG | -0.156
AGCTGACC | -0.078
AGGATTAA | 0.253
CTGAATCA | 0.455

Sequence | PBM E-score
ATGACTTG | 0.435
AGTTGCCA | -0.223
ACTCGTAG | 0.218
ACGAACGT | -0.129
ACACCAGG | -0.148
AACTATGA | 0.237
ATAGTCAA | 0.402
ACAATTAA | 0.144
AAGTCAAA | 0.288
GAGGACTA | 0.369
CACTTCAA | -0.0203
CCGTATGC | -0.167
AAATGAAG | 0.0192
AGTCAGCG | 0.453
ATCGTCAC | -0.00908
TGAGTCAA | 0.489
GTTCCAAA | -0.00663
AGTCTTCG | 0.418
AGATGACA | 0.116
TGACTCCA | 0.479
CACTACAC | -0.0592
ATGATTCA | 0.49
AGGCCTCG | -0.184
GTGACGGA | -0.0635
CGTCATAG | -0.0141
